LANA-H2A inh: blocks KSHV LANA binding to histone H2A/H2B. inhibition, % (no concentration beside the values). Q9QR71. cell-free LANA-H2A/H2B peptide, fluorescence polarization. 0.6% of 320,000 active; in the data active = inhibition mostly above about 10%, no sharp cut-off; inactive = mostly below about 6.7%
E coli Lon inh: E. coli protease La inhibition; P0A9M0; purified E. coli Lon protease, fluorescence polarization; inhibition, % at 7.94 µM; 0.42% of 360,000 active; in the data active = inhibition above about 13%, passing the limit was not always enough;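 also: 0% = enzyme with probe and DMSO and 100% = no enzyme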
Keap1 Nrf2 FP: inhibitors of human Keap1-Nrf2 protein-protein interaction; Q14145; Keap1 Kelch-Nrf2 peptide fluorescence polarization, 1536-well; inhibition, % at 9.4 µM; 0.15% of 340,000 active; in the data active = inhibition above about 12%;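 also: human Keap1 Kelch domain with fluorescein labeled Nrf2 9mer peptide probe; 0% = neutral control wells and 100% = peptide positive control; higher means more block of Keap1 binding to Nrf2 peptide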
EBV gp42 inh: inhibitors of Epstein-Barr virus glycoprotein 42. Q1HVG2. Fluorescence polarization binding assay, mP read-out. inhibition, % (tested at 21.74 µM). 0.42% of 220,000 active. AID 1085; in the data active = inhibition above about 50%
Target sequence (Q1HVG2 whole entry, looked up): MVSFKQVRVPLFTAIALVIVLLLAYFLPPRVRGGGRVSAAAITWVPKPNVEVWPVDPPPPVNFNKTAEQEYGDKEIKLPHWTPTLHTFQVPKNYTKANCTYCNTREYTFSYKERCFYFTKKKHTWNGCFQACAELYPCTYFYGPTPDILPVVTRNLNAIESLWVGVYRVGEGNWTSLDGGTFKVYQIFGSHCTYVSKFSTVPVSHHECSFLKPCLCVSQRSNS
C-LANA FP: KSHV C-LANA DNA binding inhibition; MBP-C-LANA/FAM-LBS DNA binding, fluorescence polarization; 0.078% of 340,000 active; AID 504423; inhibition, % at 9 µM;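 active = highest replicate inhibition at or above 60% at 9 µM, even if other replicates fall short; inactive = all replicates below 60% inhibition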;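 also: 0% = neutral control wells and 100% = 4 µM acridine orange control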
GLD-1 RNA inh: GLD-1-TGE RNA interaction inhibition (C. elegans); Q17339; purified GLD-1 + fluorescein TGE RNA, fluorescence polarization; inhibition, % at 5.96 µM; 0.44% of 320,000 active;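 active = percent inhibition above a per-plate cutoff, the plate mean of test compounds plus 3 SD, cut at about 30% in these data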;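 also: 0% = DMSO wells with GLD-1 and probe and 100% = wells lacking GLD-1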
* hit, by the source's call; · = no result shown; + = active, no number; ! = a repeat was not active. Compounds with a hit are over-represented: about 1.5% of the library has one in this group of screens.

SMILES	LANA-H2A inh	E coli Lon inh	Keap1 Nrf2 FP	EBV gp42 inh	C-LANA FP	GLD-1 RNA inh
O=C(O)c1cc(-c2ccco2)nc2ccc(Br)cc12	1.5	-2.3	2.4	2.2	32.5	68.1*!
O=C(NC12CC3CC(CC(C3)C1)C2)c1ccc(-c2ccccc2Cl)o1	2.9	19.5*	1.3	-6.4	-3.4	1.3
C=CCN1CC(c2nc3ccccc3n2CCOc2ccccc2)CC1=O (stereo unspecified)	4.1	-5.2	-4.0	58.1*	1.3	6.9
O=C(COC(=O)CNC(=O)c1ccccc1)Nc1ccc(F)c([N+](=O)[O-])c1	-0.9	-0.3	-4.6	2.8	-2.9	-0.1
CC(=O)Nc1ccc(NC(=O)CSc2nc3ccccc3c(=O)n2CCCN2CCOCC2)cc1	-0.6	-5.4	-4.9	·	1.1	6.3
C/C(CCc1ccccc1)=N\NC(=S)NCCc1ccccc1	-2.2	-9.8	-1.8	·	-0.9	2.6
CCCN(CCC)C(=O)C1CC(=O)OC12CCCCC2 (stereo unspecified)	13.2*	-5.7	2.1	-12.6	-0.2	-5.6
O=C1Nc2ccc3sc4ccccc4c3c2C1=O	-2.2	1.2	·	57.8*	·	-3.2
CSC(=NS(=O)(=O)c1ccc(N)cc1)NS(=O)(=O)c1cccs1	·	-3.9	5.0	·	68.5*	·
Cc1c(CC(=O)NCC(=O)NCC(=O)N[C@@H](Cc2ccccc2)C(=O)O)c(=O)oc2c(C)c(O)ccc12	·	-4.3	·	·	·	·
O=C1N=c2ccccc2=C1c1sc(=S)n(NC(=O)c2cccc(O)c2)c1O	·	4.0	1.2	-8.0	-0.9	·
CCCOc1ccc(Br)cc1CSC(=N)N	1.1	-7.3	-0.3	12.3	-0.4	5.4
OCCNc1nc(Nc2ccc(Br)cc2)nc2ccccc12	0.6	·	·	56.0*	·	2.4
Cc1ccc2c(c1)C(O)(CC(=O)c1ccc(C)s1)C(=O)N2 (stereo unspecified)	89.8*	4.4	-1.7	-1.8	-1.0	7.1
CC1CCN(Cc2c(O)ccc3c2O/C(=C\c2ccco2)C3=O)CC1	2.0	0.7	-3.5	35.4	54.8	68.4*
CC(=O)N1N=C(c2cccs2)CC1c1ccc(C)o1 (stereo unspecified)	36.0*	0.9	-1.4	-2.6	0.5	-6.9
O=C(/C=C/c1cccs1)Nc1nc(-c2ccccc2)cs1	2.5	3.6	0.6	2.9	0.1	4.2
CC1CCCCC1NC(=O)COC(=O)CN1C(=O)c2ccccc2C1=O (stereo unspecified)	0.4	-2.4	-1.3	·	0.2	4.2
Cc1ccc(N2C(=O)[C@@H]3[C@H](C2=O)C2c4ccccc4C=CN2[C@@H]3C(=O)c2ccco2)c(C)c1 (stereo partly specified)	-4.6	2.9	0.0	·	3.8	62.0*
CC(=O)Nc1ccc2nc(NC(=O)c3cccs3)sc2c1	3.8	-1.3	-3.3	-4.1	-1.3	-7.1
CN(C)c1ccc(/C=C/C(=O)c2cccc(Br)c2)cc1	-24.0	-396.4	-38.2	144.0*	-4.1	-21.1
CCCC(=O)N1CCC1(C)C(=O)NS(=O)(=O)c1cc2c(cc1C)CCCS2(=O)=O (stereo unspecified)	·	-1.1	·	·	·	·
COCCNC(=O)C1CCCN(C(=O)c2ccc3sccc3c2)CC1 (stereo unspecified)	·	-1.1	·	·	·	·
CCOc1c(Br)cc(C(=O)Nc2cccc(S(=O)(=O)N3CCOCC3)c2)cc1OC	·	2.7	·	·	·	·
CC(C(=O)Nc1ccccc1)N1CCN(C(=O)c2ccco2)CC1 (stereo unspecified)	68.1*	-5.8	-4.5	·	-0.1	-0.1
SMILES	LANA-H2A inh	E coli Lon inh	Keap1 Nrf2 FP	EBV gp42 inh	C-LANA FP	GLD-1 RNA inh
O=C(/C=C/c1cccs1)Nc1nncs1	14.6*	-6.3	-1.4	-14.6	1.8	-6.5
O=C(CN(C(=O)c1csnn1)c1cccc2ccccc12)NCc1ccc(F)cc1	20.2*	-5.0	1.8	·	1.3	1.4
CCCCNC(=O)C(C#N)c1nc2ccccc2nc1N1CCN(Cc2ccc3c(c2)OCO3)CC1 (stereo unspecified)	·	-9.1	-3.2	·	0.6	·
O=C1c2cccc3cccc(c23)C(=O)N1Cc1cccnc1	-2.2	0.2	3.3	-3.4	-1.3	5.2
Cc1ccc2c(c1)c1nc3ccccc3nc1n2C	6.8	5.2	0.7	·	1.8	18.7
N#Cc1c(SCC(N)=O)nc2c(c1-c1ccc(O)cc1)CCCC2	0.0	-1.5	1.0	110.6*	4.2	1.1
Cc1onc(-c2ccccc2)c1C(=O)N1CCN(c2ccc([N+](=O)[O-])cc2)CC1	15.9*	-5.3	0.8	·	0.2	5.9
O=C(CC1C[C@H](C(=O)N2CCOCC2)[C@@]2(CCC3CCCC3)c3[nH]c4ccccc4c3CCN2C1=O)NCCc1ccccn1 (stereo partly specified)	104.9*	-5.5	3.8	·	-2.2	1.3
Cc1ccc(CNC(=O)CC(C)S(=O)(=O)c2ccc3c(c2)NC(=O)CS3)o1 (stereo unspecified)	-0.7	-31.5	-10.0	·	15.2	45.6*
O=C(N=C1SC2CS(=O)(=O)CC2N1c1ccc(F)cc1)C1CC1 (stereo unspecified)	16.2*	1.8	-3.4	·	-0.2	4.8
CC1(C(=O)NS(=O)(=O)c2ccccc2OC(F)(F)F)CCN1C(=O)Cc1ccccc1 (stereo unspecified)	·	-2.1	·	·	·	·
CC(C)(C)C(=O)[C@@H]1[C@@H]2C(=O)N(c3ccc4c(c3)OCCO4)C(=O)[C@@H]2C2c3ccccc3C=CN21 (stereo partly specified)	-2.7	-5.1	-4.7	23.6	-0.2	-2.9
CCS(=O)(=O)c1nc(S(=O)(=O)c2ccc(Cl)cc2)c(N2CCC(O)CC2)s1	0.5	8.5	-0.7	·	-1.1	-1.4
CC(=O)[C@@H]1[C@@H]2C(=O)N(Cc3ccccc3)C(=O)[C@@H]2C2c3ccccc3C=CN21 (stereo partly specified)	3.6	7.8	-1.6	39.7	19.0	38.5*
Cc1cccc(Nc2ncccc2C(=O)O)c1C	58.8*!	-4.5	-5.4	-9.3	0.2	6.0
O=C(c1coc(=O)c(Br)c1)N1CCCc2ccccc21	-0.6	-1.7	-0.7	·	76.9*	0.0
CCOC(=O)C1(C)CCCCCN1C(=O)/C=C/c1ccccc1 (stereo unspecified)	·	-1.0	·	·	·	·
CS(=O)(=O)c1cccc(C(=O)OCCCC(=O)c2ccccc2)c1	4.0	-4.5	-1.0	·	-0.3	-0.6
CCOC(=O)c1cc(OC)c2cccc(CN3CCCC(C)(C(=O)NCCOC)C3)c2c1 (stereo unspecified)	·	-1.9	·	·	·	·

Screening data (PubChem)
